The record followed here is PubChem BioAssay AID624330 (Southern Research Specialized Biocontainment Screening …, 2012).

The whole screen tested about 340,000 compounds, of which about 2,100 (0.62%) were called active. Not all results are given here. Entries with a potency or affinity are not part of this list. Unmarked numbers belong to inactive results.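 Rule for the calls: active = first-screen hits whose inhibition reached a set limit at any dose in the follow-up dose series; inconclusive = inhibition above the set first-screen limit but never retested; inactive = the rest.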

One may read the inhibition as the change of the read-out against control, counted positive when it falls.

The target in this assay is Rac GTPase-activating protein 1 (Homo sapiens) (UniProt Q9H0H5). The experiment in a line: MgcRacGAP GTPase-activating activity inhibitors, confirmation, biochemical, ADP Hunter fluorescence, primary and confirmatory (AID 624330).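 Note: fluorescence reports GDP produced by GAP-driven GTP hydrolysis.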 To be noted: MgcRacGAP-stimulated Rac1 GTP hydrolysis, at 30 µM, active compounds read high, GST-tagged Rac1 F28L mutant substrate.
Sequence of Rac GTPase-activating protein 1 (Homo sapiens) (Q9H0H5 whole entry, looked up): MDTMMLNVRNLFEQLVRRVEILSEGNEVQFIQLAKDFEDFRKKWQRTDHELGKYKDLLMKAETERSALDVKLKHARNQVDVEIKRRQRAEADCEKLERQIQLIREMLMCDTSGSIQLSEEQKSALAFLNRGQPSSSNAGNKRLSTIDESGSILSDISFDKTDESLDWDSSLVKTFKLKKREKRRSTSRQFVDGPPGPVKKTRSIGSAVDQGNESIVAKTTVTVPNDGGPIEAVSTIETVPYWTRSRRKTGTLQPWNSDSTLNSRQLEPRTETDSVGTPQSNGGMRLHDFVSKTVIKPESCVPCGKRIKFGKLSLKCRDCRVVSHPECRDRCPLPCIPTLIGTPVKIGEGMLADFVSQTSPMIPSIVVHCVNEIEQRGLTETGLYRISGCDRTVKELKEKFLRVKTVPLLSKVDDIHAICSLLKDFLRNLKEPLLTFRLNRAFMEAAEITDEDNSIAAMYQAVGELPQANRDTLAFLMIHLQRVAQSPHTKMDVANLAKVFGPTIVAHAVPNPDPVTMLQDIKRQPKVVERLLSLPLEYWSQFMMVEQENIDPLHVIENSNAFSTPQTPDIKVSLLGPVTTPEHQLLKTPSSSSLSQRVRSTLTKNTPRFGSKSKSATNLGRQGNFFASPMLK
For `CC(Sc1nncn1C)C(=O)Nc1nnc(C(C)C)s1` (centres undefined), the inhibition is -0.22%.

On to `CC(=O)CSc1nnc(NC(=O)CCc2ccccc2)s1`, for which the inhibition is 2.89%.

On to `CCNC(=S)NNC(=O)c1cc(Br)cs1`, for which the inhibition was 11.2%.

In the case of `CCCCn1c(N)c(N(Cc2ccccc2OC)C(=O)C(C)Oc2ccc(F)cc2)c(=O)[nH]c1=O` (centres undefined), the inhibition was 6.07%.

Take `C=CCSc1nnc(NC(=O)CSc2nc(CCC)cc(=O)[nH]2)s1`: the inhibition is 12.2%.

In the case of `COc1cc(NC(=O)CN2C(=O)NC(C)(CCC(C)C)C2=O)cc(OC)c1` (centres undefined), the inhibition was -1.63%.

Turning to `C=CCOC(=O)Nc1c(C(=O)OC)[nH]c2ccc(Cl)cc12`, the inhibition was 0.34%.

With `CCOC(=O)c1[nH]c2ccccc2c1NC(C)=O`, the inhibition was 2.46%.

Take `COC(=O)c1[nH]c2ccc(C)cc2c1NC(=O)Oc1ccccc1`: the inhibition is 84.7%.

As for `COC(=O)c1[nH]c2ccccc2c1NC(=O)c1c(F)cccc1F`, the inhibition was -14.4%.

For `C=CCOC(=O)Nc1c(C(=O)OC)[nH]c2ccccc12`, the inhibition was 13.1%.

For `COC(=O)c1[nH]c2cc(OC)c(OC)cc2c1NC(=O)c1cccc(OC)c1`, the inhibition was 10.8%.

`CCOC(=O)c1[nH]c2ccccc2c1NC(=O)CC`: the inhibition was -0.8%.

For `CCOC(=O)Nc1c(C(=O)OC)[nH]c2cc(OC)ccc12`, the inhibition was 8.73%.

For the compound `N#Cc1c(/N=C/c2cc(Br)cs2)sc2c1CCC2`, the inhibition is 14.5%.

In the case of `NC(=O)C[C@@H]1NC(=O)[C@H](CCC(=O)O)NC(=O)c2cc([N+](=O)[O-])cc(I)c2OCC[C@@H](C(N)=O)NC1=O`, the inhibition was 6.13%.

On to `CC1CCN(C(=O)CSc2nnc(-c3cccnc3)o2)CC1`, for which the inhibition is 7.43%.

Take `Cc1cc(C)nc(NC(=NCCc2c[nH]c3ccccc23)NC(=O)Nc2cccc([N+](=O)[O-])c2)n1`: the inhibition is 8.14%.

For `Cc1ccc(-c2[nH]ncc2/C=C(\C#N)C(=O)NC2CCCCC2)cc1`, the inhibition is 6.42%.

`Cc1cc(C)c(C(=O)N2CCCC(C(=O)c3cc(F)ccc3F)C2)o1` (centres undefined): the inhibition is 5.58%.

Take `CCOC(=O)c1[nH]c2ccc(OC)cc2c1NC(=O)c1cccc(OC)c1`: the inhibition was 5.01%.

In the case of `CCOC(=O)c1[nH]c2ccc(F)cc2c1NC(=O)c1ccccc1C(=O)O`, the inhibition was 66%.

Take `CCc1ccc(CN(C)C(=O)c2cc(COc3ccc(OC)cc3Cl)on2)nc1`: the inhibition was 10.7%.

On to `Oc1ccc(-c2nccc(-c3cccs3)n2)cc1`, for which the inhibition was 9.71%.

As for `c1ccc2nc(-c3nccs3)ccc2c1`, the inhibition is 1.49%.

In the case of `COc1cc(CCCN2CCNC[C@@H]2C(C)O)cc(OC)c1OC` (some centres undefined), the inhibition is 3.02%.

Turning to `COc1ccc(N2CCN(C(=O)CCCn3c(=O)[nH]c4cc(Cl)ccc4c3=O)CC2)cc1`, the inhibition is 12.7%.

In the case of `Cc1nnc(SCc2ccc(Cl)c(Cl)c2)s1`, the inhibition is 5.65%.

As to `CCc1noc(C)c1C(=O)NNC(=O)c1ccc(Br)cc1`, the inhibition was 5.66%.

For `N#C/C(=C\c1cccc(O)c1)C(=O)Nc1ccc2c(c1)OCCO2`, the inhibition was 7.83%.

On to `CCOC(=O)/C(C#N)=C\c1ccc(OC)c(OC)c1`, for which the inhibition was 8.76%.

Turning to `N#C/C(=C\c1ccc2c(c1)OCCO2)C(=O)Nc1ccc(C(=O)O)cc1`, the inhibition is 8.32%.

As to `COCCNC(=O)/C(C#N)=C/c1ccc2c(c1)OCO2`, the inhibition is 0.46%.

With `COc1cc(/C=C(\C#N)C(=O)Nc2ccccn2)ccc1O`, the inhibition is 14.9%.

`CCOC(=O)/C(C#N)=C/c1ccc(OC)c(OC)c1`: the inhibition is 5.15%.

As for `Cc1cc(C)c(OCCOCCN(C)C)c(Br)c1`, the inhibition is 12.7%.

Take `CC(C)(C)[C@@H]1C=C(C(N)=O)O[C@H](OCCCCO)C1`: the inhibition is 4.43%.

As for `CN(C(=O)CN1C(=O)NC(C)(c2cccc(Br)c2)C1=O)C1CCCCC1` (centres undefined), the inhibition is 6.93%.

As to `COc1ccc2nc(SCCOC(=O)Nc3ccc(Cl)cc3)nc(C)c2c1`, the inhibition was 9.72%.

On to `CC1=C(C(=O)NC2CC(C)(C)Cc3c2cnn3-c2cccc(F)c2)OCCO1` (centres undefined), for which the inhibition is -2.86%.

On to `CCC(C(=O)Nc1cc(C)nn1-c1nc(C)cc(C)n1)c1ccccc1` (centres undefined), for which the inhibition is 13.7%.

For `COc1cccc(/C=C2/C(=O)NN(c3ccc(Br)cc3)C2=O)c1O`, the inhibition was 13.4%.

Take `O=C1NN(c2cccc(Br)c2)C(=O)/C1=C\c1ccc(O)cc1`: the inhibition is 14.5%.

Turning to `O=C1NN(c2ccccc2)C(=O)C1=Cc1ccccc1`, the inhibition was 13.7%.

In the case of `O=C1NN(c2ccccc2)C(=O)/C1=C\c1ccccc1`, the inhibition was 21.7%.

Turning to `CCC1CCCCN1C(=O)CCS(=O)(=O)c1ccc2c(c1)CCN2C(C)=O` (centres undefined), the inhibition was 8.33%.

As to `CCOc1ccc(N(CC(=O)Nc2ccccc2OC)S(C)(=O)=O)cc1`, the inhibition was 9.6%.

Consider `C/C(=N\NC(=O)OC(C)(C)C)c1ccccc1Br`, for which the inhibition was -4.8%.

As for `CCCc1cc(=O)[nH]c(SCC(=O)N2CCCCCC2)n1`, the inhibition is 2.49%.

For the compound `COc1ccc(N2CCN(C(=O)CCS(=O)(=O)c3cccc4nsnc34)CC2)cc1`, the inhibition was 28%.

Regarding `Cn1nnnc1SCC(=O)Nc1cc(S(=O)(=O)N2CCCC2)ccc1Cl`, the inhibition was 4.66%.

For `CC(/C=N/n1cnnc1)=C\c1ccccc1`, the inhibition was 3.71%.

`CC(=C/c1ccccc1)/C=N/n1c(C)n[nH]c1=S`: the inhibition is 15.2%.

On to `CC(=C/c1ccccc1)/C=N/n1cnnc1`, for which the inhibition is -1.27%.

`CC(/C=N/n1c(-c2ccccc2)n[nH]c1=S)=C\c1ccco1`: the inhibition is 24.1%.

Take `CC(=O)Nc1ccc(S(=O)(=O)NNC(=O)c2cccc([N+](=O)[O-])c2)cc1`: the inhibition is 5.98%.

For `COc1ccccc1NC(=O)CCC(=O)c1ccc(-c2ccccc2)cc1`, the inhibition was -5.2%.

Turning to `CCc1ccc(NC(=O)C(=O)NCCOc2ccccc2Cl)cc1`, the inhibition was -2.71%.

In the case of `Cc1ccccc1C(=O)c1cccn1CC(=O)NC1CCCC(C)C1C` (centres undefined), the inhibition is -36.1%.

With `NC(=O)C1(N2CCCCC2)CCN(Cc2ccc(Br)cc2)CC1`, the inhibition is -3.42%.

As to `CC1CCN(CCOCCOc2ccc(Br)cc2Cl)CC1`, the inhibition is 5.16%.

As to `Cc1cc(Cl)c(OCCOCCN2CCC(C)CC2)c(Br)c1`, the inhibition was 21.9%.

Consider `Cc1cc(C)c(OCCOCCN2CCN(C)CC2)c(Cl)c1`, for which the inhibition is 22.7%.

Turning to `CC1CCCN(CCOCCOc2ccc(Br)cc2Cl)C1` (centres undefined), the inhibition was 30.6%.

Take `CC(C)(C)c1ccccc1OCCOCCN1CCCCCC1`: the inhibition was -5.46%.

As for `Cc1ccc(C(C)(C)C)c(OCCOCCN2CCCC2)c1`, the inhibition is 24.1%.

As for `Cc1ccc(OCCOCCN2CCCC2)c(Br)c1`, the inhibition is 31.4%.

For `Clc1cc(Br)ccc1OCCN1CCOCC1`, the inhibition was 24.7%.

Take `Cc1cccc(/C(N)=N/OC(=O)Cc2cccs2)c1`: the inhibition is 2.9%.

As to `Cn1c(=O)c2c(nc(Oc3ccc(-c4ccccc4)cc3)n2C)n(C)c1=O`, the inhibition was 12.2%.

For the compound `COc1ccc(C(=O)Oc2c(OC)cc(C(=S)N3CCOCC3)cc2OC)cc1`, the inhibition was 4.31%.

On to `Cc1ccc(OCCCCN2CCC(C)CC2)c(Br)c1`, for which the inhibition is 17%.

In the case of `Cc1cc(Br)ccc1OCCCCN1CCC(C)CC1`, the inhibition is 9.17%.

In the case of `C[C@@H]1CN([C@@H](C)CO)C(=O)CCCn2nncc2CO[C@@H]1CN(C)S(C)(=O)=O`, the inhibition was 12%.

On to `COCc1ccc(C(=O)N2CCCCC2C(=O)Nc2ccc(-n3nc(C)cc3C)cc2)o1` (centres undefined), for which the inhibition is 7.88%.

In the case of `O=C(NCCCNC(=O)c1ccco1)c1ccc(Cl)c(Cl)c1`, the inhibition was 0%.

On to `COc1ccc(N=CC2=C(O)CCCC2=O)cc1`, for which the inhibition was 13.3%.

With `O=C1CCCC(O)=C1C=Nc1cccc(C(F)(F)F)c1`, the inhibition is 11.5%.

Turning to `CC1(C)CC(=O)C(C=Nc2ccccc2)=C(O)C1`, the inhibition was 2.7%.

In the case of `CC1(C)CC(=O)C(C=Nc2ccncc2)=C(O)C1`, the inhibition was 6.33%.

Take `O=C1CC(c2ccccc2)CC(O)=C1C=Nc1ccccc1O` (centres undefined): the inhibition was 4.93%.

For `COc1ccc(N=CC2=C(O)CC(C)(C)CC2=O)cc1`, the inhibition is 9.7%.

With `O=C1CC(c2ccccc2)CC(O)=C1C=Nc1ccc(Cl)cc1` (centres undefined), the inhibition is 2.18%.

On to `CCOc1ccc(N=CC2=C(O)CC(C)(C)CC2=O)cc1`, for which the inhibition is 6.9%.

For the compound `Cc1ccc(CN2CCN(/N=C/c3ccc(C)s3)CC2)c(C)c1`, the inhibition was 4.97%.

Turning to `COc1ccc(Nc2nnc(SCC(=O)NC3CCS(=O)(=O)C3)s2)cc1` (centres undefined), the inhibition was 4.04%.

Turning to `O=C(CN1C(=O)NC2(CCCCCC2)C1=O)N1CCN(S(=O)(=O)c2ccccc2)CC1`, the inhibition was 0.28%.

As to `CC(=O)NC1C(=O)N(CC(C)C)c2ccccc21` (centres undefined), the inhibition was 4.92%.

Take `CCCc1ccc2c(N)c(C#N)sc2n1`: the inhibition is 1.65%.

In the case of `Cc1ccccc1C(=O)N(CC(=O)Nc1sc(C)c(C)c1C(N)=O)C1CCCC1`, the inhibition is -20.9%.

With `CCOc1ccc(NC(=O)N(CCC(C)C)C2CCN(C(C)=O)CC2)cc1`, the inhibition was 4.34%.

As for `CCN1C(=O)c2cccc3c(N)ccc(c23)C1=O`, the inhibition is 7.37%.

For the compound `Nc1ccc2c3c(cccc13)C(=O)N(c1ccccc1)C2=O`, the inhibition was 5.87%.

In the case of `Cc1ncoc1C(=O)N1CCCC(C(=O)Nc2cccc(-c3ccc(F)cc3)c2)C1` (centres undefined), the inhibition was -3.84%.

As to `CCCc1cc(C(=O)OC)c2ccccc2n1`, the inhibition was 5.2%.

Regarding `O=C(COC(=O)C1CCC(=O)N1)Nc1ccc(Br)cc1` (centres undefined), the inhibition is 15.9%.

In the case of `COc1ccc(CCNC(C(=O)Nc2cc(C)cc(C)c2)c2ccccc2)cc1` (centres undefined), the inhibition was 2.32%.

Consider `Cc1cc(C)cc(NC(=O)C(NCC2CCCO2)c2ccccc2)c1` (centres undefined), for which the inhibition was 20.5%.

On to `CCC1(C)CC(CCN(Cc2ccco2)C(C)=O)(c2ccccc2)CCO1` (centres undefined), for which the inhibition was 6.02%.
